The assay deals with Vero E6 infected with SARS-CoV-2. The assay can be described thus: morphology score (similarity to uninfected cells); higher = more like uninfected cells. Conditions: 24 h.
In turn, `CC[C@H]1OC(=O)C[C@@H](O)[C@H](C)[C@@H](O[C@@H]2O[C@H](C)C[C@H](N(C)C)[C@H]2O)[C@@H](CC=O)C[C@@H](C)C(=O)/C=C/[C@]2(C)O[C@H]2[C@@H]1C` [rosamicin] (10 µM) came in with a morphology score of 0.129.
For the molecule `O=C(O)CNC(=O)c1c(O)c2ccccc2n(Cc2ccccc2)c1=O` (10 µM), the morphology score was -0.000636.
For the molecule `O=S(=O)(O)c1cc(I)c(O)c2ncccc12` [chiniofon] (10 µM), the morphology score was 0.0464.
To `C#C[C@]1(O)CC[C@H]2[C@@H]3CCC4=CC(=O)CC[C@@H]4[C@H]3CC[C@@]21C` [Norethindrone (Norethisterone)] (10 µM) belongs -0.0201; to `CNS(=O)(=O)CCc1ccc2[nH]cc(C3CCN(C)CC3)c2c1` [naratriptan] (10 µM), 0.0727.
Molecule `Nc1nccc(Oc2ccc(NC(=O)c3c[nH]cc(-c4ccc(F)cc4)c3=O)cc2F)c1Cl` [metatinib] (10 µM) had a morphology score of 0.551.
The result for `O=C1Cc2c([nH]c3ccc(Br)cc23)-c2ccccc2N1` [kenpaullone] (10 µM) reads 0.533; that for `COCCOC(=O)C1=C(C)NC(C)=C(C(=O)OC(C)C)C1c1cccc([N+](=O)[O-])c1` (centres undefined) [nimodipine] (10 µM), 0.14; that for `COc1cc(OC)cc(N(CCNC(C)C)c2ccc3ncc(-c4cnn(C)c4)nc3c2)c1` [erdafitinib] (0.833333 µM), 0.151.
In the case of `COc1ccc(COc2cc3oc(=O)c4cc(C(C)O)ccc4c3cc2OC)cc1` (centres undefined) [palomid-529] (10 µM), the morphology score turned out to be 0.0689.
Consider `COc1cc2c(NC3CCN(C)CC3)nc(N3CCCN(C)CC3)nc2cc1OCCCN(C)C` (10 µM), for which the morphology score is 0.124.
For the molecule `CC1(C)CN(C(=O)c2ccc(-c3cccc4nc(NC(=O)C5CC5)nn34)cc2)C1` [solcitinib] (10 µM), the morphology score turned out to be 0.0939.
To `Cc1nn(C)c2nc(NNC(=O)Nc3cc(Cl)nc(Cl)c3)cc(C(C)C)c12` (10 µM) belongs 0.0785; to `CCN1CCC[C@H]1CNC(=O)c1c(O)c(Cl)cc(Cl)c1OC` [raclopride] (10 µM), 0.124; to `COC(=O)N1CC[C@@H]2[C@H]1CCC[C@@]2(O)C#Cc1cccc(C)c1` [mavoglurant] (10 µM), -0.125.
The result for `C[C@@]1(C(=O)O)NCCc2cc(O)c(O)cc21` [salsolinol-1-carboxylic-acid] (10 µM) reads -0.0436; that for `Cc1cc(N2CCCCC2)nc2ccccc12` (10 µM), 0.282; that for `CCCCCCCCCCCCCCCC(=O)OC(CC(=O)[O-])C[N+](C)(C)C` (centres undefined) [palmitoylcarnitine] (0.833333 µM), -0.0181.
The result for `CCCn1c(=O)[nH]c2nc(-c3ccc(S(=O)(=O)O)cc3)[nH]c2c1=O` (10 µM) reads 0.179; that for `CCOc1ccc(NC(=S)N2CCC(C(O)(c3ccccc3)c3ccccc3)CC2)cc1` (10 µM), 0.267.
Regarding `CCNC(=O)C#Cc1ccc2c(C(=Nc3ccc(CN(C)C)cc3)c3ccccc3)c(O)[nH]c2c1` (0.833333 µM), the morphology score was -0.154.
In the case of `CCCCc1nn(-c2ccccc2C(F)(F)F)c(=O)n1Cc1ccc(-c2ccccc2S(=O)(=O)NC(=O)c2sccc2C)cc1` (10 µM), the morphology score is 0.0872.
The result for `CCCCOC(=O)c1cc2c(cn1)[nH]c1ccccc12` [beta-CCB] (10 µM) reads 0.156.
For `Nc1c(-c2cccc(C(F)(F)F)c2)nsc1C(=O)O` [amflutizole] (10 µM), the morphology score was 0.00564.
As to `O=C(Nc1ccc(N2CCC(C(=O)N3CCOCC3)CC2)cc1)c1cnc(Oc2ccccc2)nc1` (10 µM), the morphology score is -0.02.
Turning to `CCC(CO)(C(=O)OC1CC2CCC(C1)[N+]2(C)C)c1ccccc1` (centres undefined) [troventol] (10 µM), the morphology score is -0.023.
As to `CCCc1nn(C)c2c(=O)[nH]c(-c3cc(S(=O)(=O)N4CCN(C)CC4)ccc3OCC)nc12` [sildenafil] (10 µM), the morphology score is 0.056.
`Cn1ccc2cc(NC(=O)Nc3cccnc3)ccc21` (10 µM) displayed a morphology score of -0.0432.
Molecule `CN1[C@@H]2CC[C@H]1C[C@@H](OC(=O)c1c[nH]c3ccccc13)C2` [tropisetron] (10 µM) gave a morphology score of -0.0266.
To `CC(CN(C)C)C(C)(O)Cc1ccc(Cl)cc1` (centres undefined) [clobutinol] (10 µM) belongs 0.00198.
To `CSCC[C@H](NC(=O)[C@H](CC(C)C)NC(=O)[C@@H](Cc1c[nH]c2ccccc12)NC(=O)[C@H](Cc1ccccc1)N(C)C(=O)[C@@H](Cc1c[nH]c2ccccc12)NC(=O)[C@@H](N)CCCNC(=N)N)C(N)=O` [antagonist-g] (10 µM) belongs -0.124; to `O=C1c2ccccc2S(=O)(=O)N1CCCCN1CCN(c2ncccn2)CC1` [ipsapirone] (10 µM), -0.0209; to `CC(C)(O)[C@@H]1[C@H]2OC(=O)[C@@H]1[C@]1(O)C[C@H]3O[C@]34C(=O)O[C@H]2[C@]14C` [picrotin] (10 µM), 0.0343.
To `O=C(c1ccc(Nc2nccc(-c3cc4ccccc4s3)n2)cc1)N1CCC(N2CCCC2)CC1` (0.833333 µM) belongs 0.629.
`CC1=NN(c2ccccc2)C(=O)C1` [edaravone] (10 µM) registered a morphology score of 0.127.
To `CC(C)[C@@H](C(=O)Nc1nccs1)c1ccc(Cl)cc1` (10 µM) belongs 0.0344.
`O=c1c2ccccc2[se]n1-c1ccccc1` [Ebselen] (10 µM) returned a morphology score of 0.34.
Turning to `CC[C@@]1(O)C(=O)OCc2c1cc1n(c2=O)Cc2c-1nc1cc(F)c(C)c3c1c2[C@@H](N)CC3` [exatecan-mesylate] (0.833333 µM), the morphology score is 0.0535.
The result for `c1ccc2c(c1)sc1ccccc12` [dibenzothiophene] (10 µM) reads 0.0443.

(Values after the supplement of paper PMC13380429.)
